Source: PubChem BioAssay AID588726 (The Scripps Research Institute Molecular Screening Center, 2011)
Values joined by “and” are separate entries in the source; they are usually repeats but may differ in a detail not shown here. Equal entries are not always repeated. The campaign covered roughly 360,000 compounds. About 8,200 (2.3%) were called active. Only a selection was taken, and actives are over-represented in it overall. A number with no mark means an inactive call. Rule as the data show it: active = inhibition above about 27%; inactive = the rest.

Each molecule was assayed against Fructose-bisphosphate aldolase (Mycobacterium tuberculosis (strain ATCC 25618 / H37Rv)) (UniProt P9WQA3) (assay: Mtb FBA enzyme inhibitors, primary screen, biochemical, fluorescence, strain H37Rv (AID 588726;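 also: 0% = vehicle and 100% = reference inhibitor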)). Details: purified M. tuberculosis FBA, fluorescence read-out, at 1 µM, active compounds read high.
Chain of Fructose-bisphosphate aldolase (Mycobacterium tuberculosis (strain ATCC 25618 / H37Rv)) (P9WQA3 whole entry, looked up): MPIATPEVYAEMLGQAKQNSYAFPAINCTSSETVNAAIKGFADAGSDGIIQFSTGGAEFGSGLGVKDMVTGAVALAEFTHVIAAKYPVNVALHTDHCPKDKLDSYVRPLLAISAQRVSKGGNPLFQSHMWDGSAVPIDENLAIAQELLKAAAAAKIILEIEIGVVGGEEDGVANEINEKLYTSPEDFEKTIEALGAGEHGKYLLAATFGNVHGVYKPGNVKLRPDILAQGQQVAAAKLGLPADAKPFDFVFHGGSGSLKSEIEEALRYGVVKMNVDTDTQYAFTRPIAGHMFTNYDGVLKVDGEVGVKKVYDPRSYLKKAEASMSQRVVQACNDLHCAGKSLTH
Molecule `COc1ccc(-c2cc3nc(NCCOc4ccccc4)ccn3n2)cc1` has an inhibition of 9.7%. `CCOc1ccc2nc(Nc3nc4ccc(NC(C)=O)cc4s3)sc2c1` was tested, and the inhibition was 44.8% (active). `Cc1ccc(NC(=O)CN(C)C(=O)COC(=O)C(C)(C)Oc2ccc(Cl)cc2)cc1` gave an inhibition of 2.5%. `CCc1nn(CCCC(=O)NCc2ccc(C)cc2)c(=O)c2cc3occc3n12` showed an inhibition of -0.41%. With `CCc1c(C)nc2c(OC)cccc2c1Cl` the inhibition was 6.78%. For `COc1ccc2c(C)c(CCC(=O)NC3CC3)c(=O)oc2c1C`, the inhibition was 162% (active). In the case of `CC(=O)N1CCOc2ccc(S(=O)(=O)N3CCC(C(=O)Nc4ccccc4F)CC3)cc21`, the inhibition is reported as 3.64%. With `CCOC(=O)c1cnn(Cc2ccccc2Cl)c1N` the inhibition was -1.37%. `COc1ccc(C2(O)C(=O)Nc3ccccc32)cc1` (centres undefined) was tested, and the inhibition was 1.93%. In the case of `Cc1ccc(S(=O)(=O)NCc2ccc(C(=O)NC3CCC(C)CC3)cc2)cc1` (centres undefined), the inhibition is reported as -7.12%. `CCOCCCN(C)C1CCN(C(=O)c2oc3ccccc3c2NC(=O)Cc2cccc([N+](=O)[O-])c2)CC1` showed an inhibition of -1.05%. Work on `CCN(CC)c1ccc(C(=O)c2cnc(/N=C/N(C)C)s2)cc1` yielded an inhibition of -0.9%. Molecule `CC1=NN(C(=O)c2ccc(Br)cc2)C(O)(c2ccccc2)C1` (centres undefined) has an inhibition of -1.19%. `Cc1ccc(C(=O)c2coc3ccc(O)c(CN(C)C)c23)cc1` showed an inhibition of -0.7%. In the case of `Cc1cc(C(=O)OC(C)C(=O)Nc2cccc(S(=O)(=O)N3CCOCC3)c2)c(C)o1` (centres undefined), the inhibition is reported as -3.62%. With `Cc1cccc(-c2nc3ccc(C(=O)NCCN4CCN(C)CC4)cc3nc2-c2cccc(C)c2)c1` the inhibition was 25.3%. For `O=C(Nc1c(-c2ccccc2)nc2c(Br)cc(Br)cn12)c1ccco1`, the inhibition was 1.02%. `CC1CCCCN1C(=O)CCS(=O)(=O)Cc1ccccc1` (centres undefined) showed an inhibition of -0.22%. `COc1ccc2cc(C(=O)C3CCCN(C(=O)c4sc(C)nc4C)C3)ccc2c1` (centres undefined) was tested, and the inhibition was 162% (active). With `CCC1CCCCN1CCNC(=O)c1[nH]c(C)c(C(C)=O)c1C` (centres undefined) the inhibition was -2.24%. `CN(CCC#N)c1ncnc2scc(-c3ccccc3)c12` showed an inhibition of 4.16%. In the case of `Nc1ccc2nn(-c3ccc(Cl)cc3)nc2c1`, the inhibition is reported as 52.9% (active). In the case of `COc1ccccc1C(=O)Nc1ccc(OCC(=O)N2CCCCC2)cc1`, the inhibition is reported as 42.3% (active). `O=C(NC1CC1)C(Cc1ccccc1)NS(=O)(=O)c1ccccc1F` (centres undefined) gave an inhibition of 2.61%. Work on `COc1cccc(NC(=O)CN(C)C(=O)CSC(=S)N2CCCC2)c1` yielded an inhibition of 3.18%. `CC(C)C1CCN(C(=O)C2CCC(=O)N(C3CCCCCC3)C2)CC1` (centres undefined) gave an inhibition of -1.51%. With `COCCCNC(=O)/C(C#N)=C/c1c(N2CCCCCC2)nc2ccccn2c1=O` the inhibition was 74.5% (active). `COc1ccccc1NC(=O)C(CC(=O)O)Cc1cc(C)cc(C)c1` (centres undefined) gave an inhibition of -0.4%. In the case of `CSCCC(NC(=O)c1ccco1)C(=O)NCCc1ccc(F)cc1` (centres undefined), the inhibition is reported as 0.46%. In the case of `O=P(O)(CP(=O)(c1ccccc1)c1ccccc1)c1ccccc1O`, the inhibition is reported as -1.86%. `O=S(=O)(c1ccc(Br)cc1)n1ccc2ccccc21` gave an inhibition of -4.37%. With `O=C(Nc1ccc(Cl)cn1)c1ccccc1-c1ccccc1` the inhibition was -2.1%. In the case of `CNC(=O)c1ccc(CN(C)C(=O)c2cc(C3CC3)nc3c2cnn3C(C)C)cc1`, the inhibition is reported as -0.03%. Work on `CCCC1NC(=S)NC(C)=C1C(C)=O` (centres undefined) yielded an inhibition of 2.16%. `O=C(CCCN1C(=O)c2cccc3cccc(c23)C1=O)N1CCN(Cc2ccc3c(c2)OCO3)CC1` showed an inhibition of 10.2%. In the case of `COC[C@@H]1NS(=O)(=O)c2ccc(Br)cc2O[C@H]1c1ccccc1`, the inhibition is reported as -2.58%. For `CCC1CCCCN1C(=O)CSc1nc2c(c(=O)n(C)c(=O)n2C)n1C` (centres undefined), the inhibition was 0.65%. For `c1cnc(N2CCN(c3ccc4ccccc4n3)CC2)nc1`, the inhibition was 2.95%. `CC(C)C(C)(C#N)NC(=O)CSc1nc2scc(-c3ccccc3)c2c(=O)[nH]1` (centres undefined) showed an inhibition of -1.25%. `O=S(=O)(c1cccc(-c2nnc(SC(F)F)n2-c2ccccc2)c1)N1CCCCC1` showed an inhibition of 5.7%. With `CCn1c(=N)c(S(=O)(=O)c2ccc(F)cc2)cc2c(=O)n3ccccc3nc21` the inhibition was 20.8%. Molecule `COCC1CCN(C(=O)c2ccc3oc(Cc4ccccc4)nc3c2)C1` (centres undefined) has an inhibition of 2.73%. In the case of `c1ccc2c(NC3C4CC5CC(C4)CC3C5)nc(N3CCOCC3)nc2c1` (centres undefined), the inhibition is reported as 37.7% (active). In the case of `CN1c2ccc(C=O)c3c(C=O)ccc(c23)N(C)C1(C)C`, the inhibition is reported as 62.1% (active). Work on `CNc1ccc(SC#N)cc1` yielded an inhibition of 2.17%. `COc1ccc(NC(=O)C2(C)Cc3c(-c4cccc(NC(C)=O)c4)ccnc3O2)cc1` (centres undefined) gave an inhibition of 5.4%. `O=C(NNC(=S)NC1CC2CCC1C2)c1ccc(Cl)cc1` (centres undefined) showed an inhibition of -1.27%. `C=CCn1c(P(C)(=O)O)nc2ccccc21` was tested, and the inhibition was 1.11% and 4.28%. In the case of `CCOC(=O)c1cc(C)sc1NC(=O)C1CCC1`, the inhibition is reported as 4.25%. For `Cc1cc(C(=O)CC#N)c(C)n1-c1c(C)n(C)n(-c2ccccc2)c1=O`, the inhibition was 2.39%. Work on `COc1ccc2c(c1)N(C)/C(=C1/SC(=S)N(NC(C)=O)C1=O)S2` yielded an inhibition of -4.56%. Molecule `CN=C1C=C/C(=N/N=c2\ccn(O)cc2C)C=C1C` has an inhibition of -28.4%. With `Cc1cc(C)c2[nH]c(=O)c(CN(Cc3ccccc3)C(=S)NCCCN(C)C)cc2c1` the inhibition was 5.66%. `Cc1nc2ccccc2nc1CC(O)(c1ccccc1)c1ccccc1` was tested, and the inhibition was 0.56%. With `CCOc1ccc(OCC)c(-c2c(=O)n(OCc3ccc(Cl)cc3)c3ccccc3[n+]2[O-])c1` the inhibition was -1.68%. Molecule `O=C(NCc1cccnc1)Nc1cccc(NC(=O)NCc2cccnc2)c1F` has an inhibition of 2.23%. `N#Cc1c(N)n(CCOC(=O)c2ccc(Cl)cc2)c2nc3ccccc3nc12` was tested, and the inhibition was 69.1% (active). Work on `CC(C)c1cc(C(=O)N(C)C2CCCN(Cc3ccccc3F)C2)n(C)n1` (centres undefined) yielded an inhibition of 2.62%. Work on `COc1ccc(S(=O)(=O)N2CCC(C(=O)NCCC(=O)NCCc3cccc(F)c3)CC2)cc1` yielded an inhibition of 3.06%. Work on `CN(C)c1ccc(C2Nc3ccccc3C(=O)N2NS(=O)(=O)c2ccccc2)cc1` (centres undefined) yielded an inhibition of -0.05%. With `C[C@H]1CN([C@@H](C)CO)C(=O)c2cc(-c3cccc(F)c3)cnc2O[C@@H]1CN(C)S(C)(=O)=O` the inhibition was 2.59%. `COC(=O)c1c(C)oc2ccc(N(C(=O)Oc3ccccc3)S(=O)(=O)c3ccccc3)cc12` was tested, and the inhibition was -6.44%. In the case of `Cc1cc(C(=O)N2CCN(c3ccccn3)CC2)c(C)o1`, the inhibition is reported as 9.35%. Molecule `CCCNC(=O)N1CCC(c2ccc3c(c2)OCO3)CC1` has an inhibition of 0.5%. `CC(=O)Nc1ccc(S(=O)(=O)NCCC(=O)N2CCN(c3ccccc3Cl)CC2)cc1` showed an inhibition of 3.53%. `COc1cc2c(cc1O)C(SC)=NC(C)(C)C2` showed an inhibition of 0.86%. Work on `Cc1ccc(C2=NN(C)c3nc4ccccc4n3C2)cc1` yielded an inhibition of 13.4%. `N#Cc1cccc(OC(=O)c2ccc3c(=O)n4c(nc3c2)CCC4)c1` was tested, and the inhibition was 1.39%. `O=c1c(-c2ccccc2)coc2cc(O)ccc12` was tested, and the inhibition was 32.2% (active). Molecule `COCCNC(=O)c1onc(CSc2cccc(C)c2)c1C(=O)O` has an inhibition of 1.01%. Work on `CC(C)COP(=O)(c1ccc(N(C)C)cc1)C(Nc1ccccc1)c1cccnc1` (centres undefined) yielded an inhibition of 6.04%. `COC(=O)c1c(-c2ccsc2)oc2ccc(-c3cc(OC)c(OC)c(OC)c3)cc12` was tested, and the inhibition was 27.6% (active). For `C#CCSc1nnc(-c2sc3ccccc3c2Cl)o1`, the inhibition was 4.19%. Work on `FC(F)(F)c1ccccc1Cc1c(-c2ccccc2)nc2c3ccccc3ccn12` yielded an inhibition of 5.62%. Molecule `Cc1ccc(CCCOC(=O)C[N+]2(C)CCCC2)cc1` has an inhibition of 2.21%. For `O=C1C(=O)N(c2ccccc2)C(c2ccccc2)C1c1ccccc1` (centres undefined), the inhibition was 53% (active). For `CN(C)C(=O)N1CCNCC1`, the inhibition was 2.64%. Work on `Cc1ccc(C(=O)OCC(=O)NC(=O)Cc2ccccc2)c(O)c1` yielded an inhibition of -0.03%. `Cc1ccc(-n2nc3c(c2NC(=O)c2ccc4c(c2)OCO4)CSC3)c(C)c1` gave an inhibition of 0.86%. For `CCn1ncc(C2=NOC(C(=O)N3CCN(c4ccccc4)CC3)C2)c1C` (centres undefined), the inhibition was 0.67%. Work on `CCOC(=O)NN1C(=O)c2ccccc2NC1c1ccccc1O` (centres undefined) yielded an inhibition of 26.2%. Molecule `CC(C)C(=O)Nc1ccc2c3c(cccc13)CC2` has an inhibition of -0.4%. In the case of `CC1=CC2=NC(=O)CC(C)(C(=O)N(CC(=O)NC(C)(C)C)Cc3ccccc3)N2C=C1` (centres undefined), the inhibition is reported as 39.1% (active). Molecule `CC1(C)CC(=O)c2c(n(S(=O)(=O)c3ccccc3)c3ccc(NS(=O)(=O)c4ccccc4)cc23)C1` has an inhibition of -1.63%. `OC(c1ccc(Cl)c(F)c1)c1ncc(-c2ccccc2Cl)[nH]1` (centres undefined) was tested, and the inhibition was -1.69%. Molecule `COc1ccc(-n2cnc3cc(NCc4ccco4)ccc32)cc1` has an inhibition of -1.49%. In the case of `COCCCNC(=O)CC1C[C@H](C(=O)N2CCCCC2)[C@@]2(CCc3ccccc3)c3[nH]c4ccccc4c3CCN2C1=O` (some centres undefined), the inhibition is reported as 0.45%. `C[C@H]1CN([C@@H](C)CO)C(=O)c2cc(Br)cnc2O[C@H]1CN(C)S(=O)(=O)c1cccs1` was tested, and the inhibition was 27.8% (active). `Cc1nc2ccccc2c(C(=O)O)c1-c1ccccn1` gave an inhibition of -2.32%. In the case of `Cc1ccc2c(C(=O)CN3CCCC3)c(C)[nH]c2c1`, the inhibition is reported as -0.06%. `CCCCC(=O)Nc1ccc2c(c1)C(=O)NC2=O` was tested, and the inhibition was 42.1% (active). `O=C(Nc1ccccc1C(=O)O)c1ccc(N2C(=O)C3CC=CCC3C2=O)cc1` (centres undefined) showed an inhibition of -1.48%. Work on `O=C(NN1C(=O)C2C3C=CC(C3)C2C1=O)c1ccco1` (centres undefined) yielded an inhibition of 8.04%. For `CC(C)c1ccc(S(=O)(=O)N2CCN(C(=O)c3ccc(N4CCCC4)c([N+](=O)[O-])c3)CC2)cc1`, the inhibition was -2.26%.
